# High-throughput results: PubChem BioAssay, National Center for Advancing Translational Sciences (NCATS)
# RORg inh: ROR gamma (mouse) transcription inhibition | Potency, µM (doses to about 53.6 µM), for the others: at the top dose activity change, negative = inhibition, usual class: inhibitors | AID 2551 | P51450 | Drosophila S2 Gal4-RORgamma UAS-luciferase reporter, 20 h | 310,000 compounds, 5.4% hits; note: potency is the fitted concentration of half-maximal effect; nearly all actives have a fitted effect of over 60% in size
# Target sequence (P51450 whole entry, looked up, the tested form may be a part): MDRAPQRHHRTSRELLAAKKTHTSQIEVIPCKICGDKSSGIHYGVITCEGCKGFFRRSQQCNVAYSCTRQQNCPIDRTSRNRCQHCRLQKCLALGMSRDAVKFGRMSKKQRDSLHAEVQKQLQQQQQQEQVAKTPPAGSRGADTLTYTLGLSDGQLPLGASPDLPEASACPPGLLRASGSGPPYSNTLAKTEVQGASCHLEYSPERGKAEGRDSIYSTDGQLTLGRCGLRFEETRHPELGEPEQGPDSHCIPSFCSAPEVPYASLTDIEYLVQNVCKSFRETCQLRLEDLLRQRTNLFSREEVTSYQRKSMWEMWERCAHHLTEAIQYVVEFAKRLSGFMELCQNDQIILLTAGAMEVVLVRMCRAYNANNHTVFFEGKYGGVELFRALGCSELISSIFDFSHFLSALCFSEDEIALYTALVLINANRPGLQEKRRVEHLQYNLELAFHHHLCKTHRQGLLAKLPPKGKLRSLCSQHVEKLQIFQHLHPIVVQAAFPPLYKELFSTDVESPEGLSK
#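 Drosophila S2 cells stably expressing Gal4-DBD/mouse RORγ fusion under metallothionein promoter plus UAS-luciferase; compound 1 h, then 700 uM CuSO4 induction for 20 h at ambient temperature; inhibition read as reduced luminescence.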
# ELG1 repair inh: blocks ELG1-dependent DNA repair in HEK293T cells | AID 504467 | 330,000 compounds, 2.3% hits | Potency, µM (doses to about 46.1 µM), for the others: top-dose activity change, negative = inhibition, actives largely listed as inhibitors | HEK293T ELG1-luciferase reporter, luminescence, 16 h; DNA damage induced by 5-fluorouridine; note: potency is the fitted concentration of half-maximal effect; nearly all actives have a fitted effect of over 55% in size
#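 DMSO vehicle served as the neutral condition. Each well held 2,000 cells given 5-fluorouridine plus compound; after 16 hr at 37 °C/5% CO2, ONE-Glo was added and luciferase measured 30 min later.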
# DT40 TDP1 CPT: DT40-hTDP1 cell growth loss with CPT; chicken DT40 Tdp1-/-;hTDP1 cells + 20 nM CPT, ATP luminescence, 48 h; Potency, µM (series often up to 46.2 µM), for the others: at the top dose activity change, negative = growth inhibition, actives largely listed as inhibitors; 420,000 compounds, 12% hits; AID 686979; note: potency is the fitted concentration of half-maximal effect; nearly all actives have a fitted effect of over 55% in size
#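 Cell growth measured by CellTiter-Glo luminescence after a minimum 48 h, 37 C compound exposure with 20 nM CPT in Tdp1-knockout DT40 cells stably expressing hTDP1, seeded 400/well; qHTS titration format.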
# TDP1 cell noCPT: qHTS for Inhibitors of human tyrosyl-DNA phosphodiesterase 1 (TDP1): qHTS in cells in absence of CPT. DT40 Tdp1-/- hTDP1 cells, no CPT, ATP luminescence, 48 h. Potency, µM (top dose mostly 46.2 µM), for the others: at the top dose activity change, negative = growth inhibition, actives largely listed as inhibitors. 420,000 compounds, 15% hits. AID 686978, 2013; note: potency is the fitted concentration of half-maximal effect; nearly all actives have a fitted effect of over 55% in size
#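 No-CPT arm: Tdp1-/-;hTDP1 DT40 cells (400/well) plus compounds, incubated ≥48 hr at 37 °C. Readout CellTiter-Glo luminescence.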
# IL-1B inflam inh: inflammasome signaling inhibition, IL-1 beta readout; THP-1 LPS/ATP IL-1B secretion, AlphaLISA, 16 h; stronger effect = lower value; activity change, % at 57.5 µM; 360,000 compounds, 4.7% hits; in the data active = activity change below about -50%; inconclusive = mostly about -30% to -49%
#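 THP-1 cells pretreated 1 hr with compounds (up to 57.5 uM final), then stimulated with LPS (250 ng/mL final) plus ATP (1.25 mM final); secreted IL-1B measured by AlphaLISA after 16 hr, decreased signal indicating inhibition.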
# VP16 counter: inhibits Gal4-VP16 luciferase reporter, ROR gamma counter-screen; Drosophila S2 Gal4-VP16 UAS-luciferase, luminescence, 20 h; Potency, µM (titrated, usually from 53.6 µM), without a hit: at the highest dose activity, negative = inhibition, hits mostly inhibitors; 310,000 compounds, 3.5% hits; AID 2546;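 note: Gal4-VP16 expression switched on by copper sulfate through the metallothionein promoter; potency is the fitted concentration of half-maximal effect; nearly all actives have a fitted effect of over 50% in size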
# * hit, by the source's call; ? = inconclusive; . = no result shown; ! = repeats disagree; [ ] = another dose, or the depositor's remark. The list is not random: actives were taken first. Their share in the collection is about 21%. Unless noted, calls come from the whole dose curve; as a rule, active = well fitted curve in the direction sought with a large enough effect; inconclusive = small, poorly fitted or top-dose-only effect, or another doubt; inactive = no such curve, though single readings can be large; an effect the other way counts as inactive or inconclusive. % is set by controls: 0 for no effect and ±100 for the full control effect.
SMILES,RORg inh,ELG1 repair inh,DT40 TDP1 CPT,TDP1 cell noCPT,IL-1B inflam inh,VP16 counter
COC(=O)C1CCCN1S(=O)(=O)c1ccc([N+](=O)[O-])cc1 (stereo unspecified),-11%[1.91 µM],-18%,-25%,14%,36,-8%
COC(=O)c1ccc(C(NC(=O)OCc2ccccc2)/C(I)=C/[C@@H](C)C(=O)NCc2ccc(C)o2)cc1 (stereo partly specified),?,.,.,.,.,12%
Cc1oc(-c2ccccc2F)nc1CSCC(=O)N1CCN(c2ccccc2)CC1,.,.,21µM*,9.2µM*,.,.
COc1ccccc1C(=O)Nc1nnc([C@H]2C[C@H](O)[C@@H](CO)O2)s1,.,.,6%,5%,33,.
FC(F)(F)c1cccc(NC(=S)N2CCCC2)c1,2%,9%,8%,-3%,17,0%
O=C(Nc1cccc(-c2nc3ccccc3[nH]2)c1)c1cccc(NC(=O)c2ccco2)c1,?,?,16µM*,18µM*,-95*,?
CN(C)CCCNCCCN,-3%,.,.,.,.,-6%
Cc1cccc(NC(=O)C(=O)NCCc2csc(-c3ccc(C(F)(F)F)cc3)n2)c1C,.,.,-27%,-26%,.,.
O=C(Nc1cccc(C(F)(F)F)c1)C1CCCCC1,12%,-8%,-30%,?,-2,-4%
CSc1cccc(NC(=S)N2CCC(c3ccccc3)C2)c1 (stereo unspecified),?,?,-17%,16µM*,?,?
CC(C)c1ccc2oc(-c3cccc(NC(=O)c4ccc5c(c4)OCCO5)c3)nc2c1,.,.,?,16µM*,.,.
O=C(NNC(=S)NCc1ccccc1)c1ccc2c(c1)OCO2,-22%,8%,-3%,-27%,-3,?
COC(=O)[C@]12CCCCC=C1N(CCC1=CCCCC1)C(=O)[C@H](CC(=O)N1CCCC1)C2,.,.,?,16µM*,-3,.
Cn1c(=O)cc(OCCCC(=O)NCc2ccc(F)cc2Cl)c2ccccc21,?,?,-26%,?,-7,0%
Cc1ccc(NC(=S)/C(=C(\[O-])c2ccc(F)cc2)[n+]2ccccc2)cc1,-36%,18%,-3%,?,43,-7%
CC(C)C[C@H](NC(=O)c1nc[nH]c1C(=O)N1CCNCC1)C(=O)OC(C)(C)C,.,6%,-17%,7%,-19,.
CC(C)(C)c1ccc(C(=O)Nc2cccc(S(=O)(=O)NC3=NCCC3)c2)cc1,.,?,?,12µM*,?,.
O=S(=O)(Nc1cccc(-c2ccc(N3CCOCC3)nn2)c1)c1ccccc1C(F)(F)F,.,.,-26%,?,.,.
NS(=O)(=O)c1cc(C(=O)OCC(=O)N2CCOCC2)ccc1Cl,-1%,19%,1%,-3%,8,9%
CNC(=O)c1ccccc1NC(=O)c1cccc(S(=O)(=O)N2CCC(C)CC2)c1,16%,?,21µM*,16µM*,-4,-3%
Cc1ccc(O)c(Nc2nc(-c3ccccc3)nc3ccccc23)c1,4%,?,-11%,-4%,-20,-17%
Cc1cccc(NC(=O)C(=O)NCC(c2cccnc2)N2CCc3ccccc3C2)c1C (stereo unspecified),.,.,16µM*,16µM*,.,.
COc1ccc(/C=N/Nc2nc(Nc3ccccc3)nc(N3CCCCC3)n2)c(OC)c1,3.2µM*,21µM*,?,21µM*,-14,11µM*
Cc1cccc2nc(-c3ccccn3)c(Nc3ccc(F)cc3)n12,.,.,12µM*,18µM*,.,.
O=C(N/N=C/c1ccc([N+](=O)[O-])o1)C1CCCC1,-38%,?,?,?,36,-28%
CCOC(=O)c1c(C)[nH]c(C)c1S(=O)(=O)N(C)CC(=O)N1CCN(c2cccc(C)c2C)CC1,.,.,18µM*,?,.,.
